Results on 40 molecules are retold here after PubChem BioAssay.

Values without a mark were called inactive. The rule behind the calls is not given here.

Pantothenate synthetase (Mycobacterium tuberculosis (strain ATCC 25618 / H37Rv)), sequence (P9WIL5 whole entry, looked up): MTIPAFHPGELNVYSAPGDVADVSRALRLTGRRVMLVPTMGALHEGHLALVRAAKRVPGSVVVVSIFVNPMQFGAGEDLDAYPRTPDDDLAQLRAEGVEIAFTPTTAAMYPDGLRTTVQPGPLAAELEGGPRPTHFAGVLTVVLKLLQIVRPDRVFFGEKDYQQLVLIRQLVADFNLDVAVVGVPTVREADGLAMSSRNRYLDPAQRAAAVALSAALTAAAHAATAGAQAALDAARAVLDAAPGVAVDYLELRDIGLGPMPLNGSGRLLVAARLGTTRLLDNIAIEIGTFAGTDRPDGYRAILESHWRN

The assay has as its target Pantothenate synthetase (Mycobacterium tuberculosis (strain ATCC 25618 / H37Rv)) (UniProt P9WIL5). The assay is described as follows: Recombinant Mtb pantothenate synthetase (PanC) inhibitors, coupled enzyme, confirmatory (AID 375).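 Note: 0% = full reaction with vehicle and 100% = no enzyme background.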 The conditions noted are these: coupled enzyme assay; at 10 µM, stronger effect = higher value.
For `O=C(Cn1c(=O)[nH]n(-c2ccccc2)c1=O)N1CCCc2ccccc21`, the inhibition is 0%.

In the case of `Cc1ccccc1Nc1nc(N)nc(CSCc2c(C)noc2C)n1`, the inhibition is 0%.

For the molecule `C=CCN1C(=O)CS/C1=C(\C#N)S(=O)(=O)c1ccc(C)cc1`, the inhibition is 0%. The figure for `CCN1CCCC1CNC(=O)CS(=O)(=O)Cc1nc(-c2ccccc2C)oc1C` (stereo not given) is 0%.

`CC(O)c1cc2c(cc1NC(=O)c1cnn3c1NC(c1ccco1)CC3C(F)(F)F)OCO2` (stereo not given): the inhibition is 0%. The figure for `COc1ccc(-n2nnnc2-c2cccc(OC)c2)cc1` is 0%; for `COc1cc2c(cc1OC)CN(CC(=O)Nc1cccc(C)c1)CC2` it is 11%; for `Brc1c(NC2=NCCN2)ccc2nccnc12` it is 0%. The figure for `CCOC(=O)c1c(NC(=O)c2ccoc2C)sc2c1CCC2` is 7%; for `O=C(Nc1cc(C(F)(F)F)ccc1Cl)c1cc(C2CC2)on1` it is 2%.

As for `Cc1cc(Nc2ccccc2)n(-c2ccccc2)n1`, the inhibition was 3%. As for `O=C(Cn1nc(Cc2cccnc2)c2ccccc2c1=O)NCC1CCCO1` (stereo not given), the inhibition was 0%.

`CCOc1ccc(NC(=O)C(C)Sc2nnc(C)n2C)cc1` (stereo not given): the inhibition is 0%. Next, `Cc1ccc(Cn2nnc(C(=O)Nc3cccc(C)c3C)c2N)cc1`: 5%. Next, `Cc1cc(C)cc(NC(=O)C2CCCN(S(=O)(=O)c3cnc[nH]3)C2)c1` (stereo not given): 0%.

Regarding `Nc1cc(C(=O)O)ccc1Nc1ccc(F)c(F)c1`, the inhibition was 5%. The figure for `CCOC(=O)CSc1nc(N)c2c3c(sc2n1)CCCC3` is 0%; for `CC(=O)Nc1ccc(OCC(O)CN2CCN(c3cccc(Cl)c3)CC2)cc1` (stereo not given) it is 3%; for `CCn1c(C(C#N)/C(=N\S(=O)(=O)c2cccs2)c2ccccc2)nc2ccccc21` (stereo not given) it is 6%. Next, `COc1ccc(CCNC(=O)CC2COc3ccccc3O2)cc1OC` (stereo not given): 0%; `O=C(CC1(O)C(=O)Nc2ccccc21)c1ccc2c(c1)OCO2` (stereo not given): 0%. Next, `COc1ccc(Cl)cc1NC(=O)COc1cccc(-n2cnnn2)c1`: 0%; `Cc1ccc(CNC(=O)C2CCCN(S(=O)(=O)c3cccnc3)C2)cc1` (stereo not given): 0%. `O=C(NC1CCCC1)c1ccc(S(=O)(=O)N2CCCC2)cc1`: the inhibition was 0%. The figure for `O=C(CSc1nc2ccccc2[nH]1)N1CCCCC1` is 0%. The figure for `O=C(CSc1nnc2ncccn12)N1CCCCCC1` is 0%.

For the molecule `O=C(CSc1oc(-c2ccco2)nc1S(=O)(=O)c1ccccc1)NCC1CCCO1` (stereo not given), the inhibition was 0%. Next, `CC(=O)OCC(=O)[C@@]1(O)CC[C@H]2[C@@H]3CCC4=CC(=O)CC[C@]4(C)[C@H]3C(=O)C[C@@]21C`: 0%. With `c1ccc(-c2cc(-c3nc(-c4ccccn4)no3)c3ccccc3n2)cc1`, the inhibition was 0%. The figure for `CC(=O)c1cc(-c2ccccc2)n(CC(=O)N2CCN(C3CCCC3)CC2)c1C` is 11%; for `CCN(CCNC(=O)C1CCN(S(=O)(=O)CC)CC1)c1ccccc1` it is 2%; for `O=C(Nc1ccc(N2CCN(Cc3ccccc3Cl)CC2)cc1)c1cccnc1` it is 4%. In the case of `N#Cc1ccc(COC(=O)Cn2nnc(-c3ccccc3)n2)cc1`, the inhibition was 0%. Next, `CCn1c(C(=O)OC)cc2c1ccn2-c1ccc(F)cc1`: 0%; `Cc1cc(NS(=O)(=O)c2ccc(NC(=O)COc3ccccc3C(C)C)cc2)no1`: 0%; `CC(C)(C)OC(=O)N1CC=C2C(C#N)=C(N)C(C#N)(C#N)C(c3cccs3)C2C1` (stereo not given): 0%. The figure for `C(=N\n1cnnc1)/c1cccnc1` is 0%. `CCn1c(CCNC(=O)c2cccs2)nnc1SCC(=O)c1ccc(OC)cc1`: the inhibition was 0%. The figure for `Cc1cc2ccccc2n1CCNC(=O)c1ccc(S(=O)(=O)N2CCOCC2)cc1` is 4%; for `COc1cc(-c2nnc(SCc3c(F)cccc3Cl)o2)cc(OC)c1OC` it is 0%.
